# Where “and” joins values, the source holds several entries; their conditions need not be identical. Equal values may be shown once. A structure can be active in one record and inactive in another. Calls of active or inactive are those of the source. The calls were made as follows: active = hit-call score of the fitted dose curve at least 0.9, where 1 is the maximum; inactive = score below 0.9.
# Experiment: ATG_VDRE_CIS: Attagene CIS-FACTORIAL HepG2 Assay for human Vitamin D Receptor Element (VDRE) (AID 2282968)
# Conditions: HepG2 VDRE cis-reporter transcription, actives raise or lower the signal
# Method: ATG_CIS is a cell-based, multiplexed-readout assay that uses HepG2, a human liver cell line, with measurements taken at 24 hours after chemical dosing in a 24-well plate.ATG_VDRE_CIS is one of 52 assay component(s) measured or calculated from the ATG_CIS assay. It is designed to make measurements of mRNA induction, a form of inducible reporter, as detected with fluorescence intensity signals by Reverse transcription polymerase chain reaction (RT-PCR) and Capillary electrophoresis technology.Data from the assay component ATG_VDRE_CIS was analyzed into 1 assay endpoint. This assay endpoint, ATG_VDRE_CIS, was analyzed with bidirectional fitting relative to DMSO as the negative control and baseline of activity. Using a type of inducible reporter, measures of mRNA for gain or loss-of-signal activity can be used to understand the reporter gene at the transcription factor-level as they relate to the gene VDR. Furthermore, this assay endpoint can be referred to as a primary readout, because this assay has produced multiple assay endpoints where this one serves a reporter gene function. To generalize the intended target to other relatable targets, this assay endpoint is annotated to the nuclear receptor intended target family, where the subfamily is non-steroidal.
# Human liver HepG2 cells are transiently transfected with multiple reporter transcription units (MRTUs) in 6-well plates using FuGene 6 reagent (Roche; 3 ml FuGene/1 mg DNA). The MRTU constructs are regulated by a cis-regulating element (promoter). […] A major difference between the CIS and TRANS system is that in CIS activities of endogenous TFs are measured, whereas the TRANS assay evaluates changes in activities of exogenous, chimeric NR-Gal4 proteins. […] At the end of 24 hour incubation, total RNA was isolated using TriZol reagent (Invitrogen). The isolated RNA is then reverse-transcribed using oligo(dT) primer and Mo-MLV reverse transcriptase (Invitrogen) with DNAse I (Ambion) treatment for 30 min. The one-tenth of the produced cDNA was amplified by PCR using Taq DNA polymerase (Invitrogen) and two reporter sequence-specific primers. The PCR products were fluorescently labeled by primer extension with 6-arboxyfluorescein (6-FAM) 5'-labeled reporter sequence-specific primer (2 min at 95 C, 20 s at 68 C and 10 min at 72 C) and these products were digested with 5U of HpaI (New England Biolabs) for 2h at 37 C. The fragments were purified using Qiaquick PCR columns (Qiagen), analyzed on an ABI 3130xL genetic analyzer (Applied Biosystems) with peak positions identified by using a set of X-rhodamine (ROX)-labeled MapMarker1000 molecular weight standards (BioVentures). The raw capillary electrophoresis data was processed using Attagraph software (Attagene).
Compound,AC50,outcome
CC(C)(C)c1csc(-c2cc3cc(OCc4ccccc4CC(=O)O)ccc3o2)n1,14.1 µM (active),
COc1cc(C(=O)NC2CCN(C)CC2)ccc1Nc1ncc2c(n1)N(C1CCCC1)CC(F)(F)C(=O)N2C,3.09 µM (active),
O=C(OCCCCCCOC(=O)c1ccccc1)c1ccccc1,,inactive
CCCCCCCCCC(=O)O,,inactive
CCCCCCCCOC(=O)c1cc(O)c(O)c(O)c1,,inactive
c1ccc2ccccc2c1,,inactive
CCN(Cc1cccnc1)C(=O)c1cccc(Cl)c1[C@]1(C)C(=O)N(Cc2ccc(OC)cc2OC)c2ccc(Cl)cc21,1.42 µM (active),
CO[C@H]1/C=C/O[C@@]2(C)Oc3c(C)c(O)c4c(O)c(c(/C=N/N5CCN(C)CC5)c(O)c4c3C2=O)NC(=O)/C(C)=C\C=C\[C@H](C)[C@H](O)[C@@H](C)[C@@H](O)[C@@H](C)[C@H](OC(C)=O)[C@@H]1C,1.38 µM (active),inactive
CC/C(=C(/CC)c1ccc(O)cc1)c1ccc(O)cc1,8.27 µM (active) and 6.68 µM (active) and 8.92 µM (active),inactive
NC(=O)c1nc(-c2cccc(-c3cc(F)ccc3OCC(F)(F)C(F)(F)F)c2)n[nH]1,13.7 µM (active),
O=C(O)Cn1c(=O)n(Cc2ccc(Br)cc2F)c(=O)c2ccc(Cl)cc21,27 µM (active),
O=c1[nH]sc2ccccc12,,inactive
O=C1CCC(C2CCCCC2)CC1,86.8 µM (active),inactive
CCCCCc1ccc(N)cc1,,inactive
Cc1cn([C@H]2C[C@H](N=[N+]=[N-])[C@@H](CO)O2)c(=O)[nH]c1=O,,inactive
CC(C)(c1cc(Br)c(O)c(Br)c1)c1cc(Br)c(O)c(Br)c1,22.1 µM (active) and 22.6 µM (active),
CC(=O)N1CCN(c2ccc(OC[C@H]3CO[C@](Cn4ccnc4)(c4ccc(Cl)cc4Cl)O3)cc2)CC1,8.88 µM (active),
CC1=CC(=O)/C(=C(/C)O)C(=O)O1,,inactive
COc1ccc2cc(S(=O)(=O)N[C@H](CC(=O)N[C@H](Cc3ccc(CN4[C@H](C)CCC[C@@H]4C)cc3)C(=O)N(C)C(C)C)c3ccc4c(c3)OCO4)ccc2c1,,inactive

Compound,AC50,outcome
CCOC(=O)O[C@H](C)OC(=O)c1ccc2c(c1)cc(C(=O)NC1CCN(C(C)C)CC1)n2Cc1cc(-c2ccc(Cl)s2)on1,,inactive
CC[C@@H]1C[C@H](N(Cc2cc(C(F)(F)F)cc(C(F)(F)F)c2)C(C)=O)c2cc(C(F)(F)F)ccc2N1C(=O)OC(C)C,0.119 µM (active),
CCCCCCCCCCCC[N+](C)(C)C,,inactive
CC(O)CC(C)(C)O (stereo not given),,inactive
Cc1ccc2oc(CN(Cc3ccccc3)C(=O)Nc3c(F)cc(F)cc3F)c(-c3ccc(Cl)cc3)c2c1,,inactive
OC12N=C(c3ccccc3)SC1Cc1cc(Cl)ccc12 (stereo not given),,inactive
CCCCOC(=O)CC(CC(=O)OCCCC)(OC(C)=O)C(=O)OCCCC,8 µM (active) and 4.3 µM (active),
Clc1ccccc1C(c1ccccc1)(c1ccccc1)n1ccnc1,4.84 µM (active),
COc1cccc([C@H](O)C2CCN(CCc3ccc(F)cc3)CC2)c1OC,,inactive
CN(C)C(=O)C1(N2CCCCC2)CCN(CC[C@@]2(c3ccc(Cl)c(Cl)c3)CN(C(=O)c3ccccc3)CCO2)CC1,,inactive
COCC(C)OCC(C)OCC(C)O (stereo not given),,inactive
Cc1c2ccccc2c(C)c2c1ccc1ccccc12,,inactive
O=C(O)c1ccccc1-n1cc(C(=O)O)c(=O)c2cc(Nc3c(F)cc(F)cc3Cl)c(Cl)cc21,,inactive
CCCOC(=O)c1cc(O)c(O)c(O)c1,,inactive
Cc1oc2c(NC(=O)c3c(Cl)cccc3Cl)cccc2c1C(C)(C)O,4.01 µM (active),
OCCO,,inactive
CC[C@H](NC(=O)c1cc(F)ccc1NS(=O)(=O)c1cccc2cccnc12)c1ccccc1,0.209 µM (active),
O=CCCCC=O,,inactive
